For 94 molecules, survival results are on record in PubChem BioAssay AID463173 (ICCB-Longwood Screening Facility, Harvard Medical School, 2010).

Out of some 52,000 compounds screened, about 4,300 (8.3%) were called active. This is one part of a sample in which actives are shown more often than they occur. Unmarked numbers belong to inactive results. Rule as the data show it: active = survival mostly below about 52% (no sharp cut-off); inactive = mostly above about 56%.

The subject of this experiment is DeltatarO mutant. Kind of experiment: S. aureus survival, RN4220 and DeltatarO strains – OD600, teichoic acid synthesis inhibitors, primary screen (AID 463173). To be noted: S. aureus RN4220 wild type/DeltatarO growth, OD600, 18 h, hits give low values, screened at 18.75 µg/mL (by protocol).
Consider `COc1ccc(CCNC(=O)c2cc3c(s2)-c2c(C)cccc2OC3)c(OC)c1`, for which the survival is 85%.

For the molecule `CCCCN1C(=O)c2[nH]nc(-c3ccccc3O)c2C1c1cc(Br)c(O)c(OC)c1` (centres undefined), the survival is 2% (active).

For `COc1ccc(Cn2ccc3nc(C)c(C(=O)N4CCN(c5ccccc5)CC4)cc3c2=O)cc1`, the survival was 85%.

In the case of `Cc1cccc(NS(=O)(=O)c2ccc3[nH]c(=O)[nH]c3c2)c1C`, the survival was 78%.

Regarding `CCC(=O)N1CCc2cc(Br)cc(S(=O)(=O)CCC(=O)N(C)c3cccc(C)c3)c21`, the survival was 62%.

Regarding `CCOC(=O)c1c(S(=O)(=O)NCC(=O)Nc2cccc(CC)c2)c(C)n(C)c1C`, the survival is 84%.

As to `COc1ccc(C(=O)CN2CCN(S(=O)(=O)c3ccc(C(C)C)cc3)CC2)cc1`, the survival was 81%.

For `CCOc1ccc(NC(=O)c2cc3c(n(-c4ccc(OC)cc4)c2=O)CC(C)(C)CC3=O)cc1`, the survival was 60%.

In the case of `COCCCNC(=O)CSc1nc2ccccc2c(=O)n1Cc1ccco1`, the survival was 83%.

Consider `COC(=O)c1c(SCC(=O)Nc2cc(C)cc(C)c2)[nH]c2ccccc2c1=O`, for which the survival is 39% (active).

In the case of `Cc1ccc(NC(=O)c2c(C)oc3ccc(O)c(CN(C)Cc4ccccc4)c23)c(C)c1`, the survival was 73%.

Consider `CCC(=O)Nc1ccc(-c2nc3ncccc3o2)cc1C`, for which the survival is 73%.

In the case of `CC1CCN(S(=O)(=O)c2ccc3c(c2)N(CC(=O)NC(C)C)C(=O)CO3)CC1`, the survival is 76%.

Regarding `COc1ccccc1NC(=O)CSc1nc(-c2cccc(Cl)c2)nc2c1Cc1c(CO)cnc(C)c1O2`, the survival is 87%.

For the molecule `CCOC(=O)c1cccc(NC(=O)c2ccc3c(Cl)c4c(nc3c2)CCC4)c1`, the survival is 41% (active).

As to `O=C1CC(c2nc3ccccc3n2CCC2CCCCC2)CN1c1ccccc1Cl` (centres undefined), the survival is 21% (active).

On to `CCn1c(=O)cc(OCC(=O)Nc2cc(OC)c(OC)c(OC)c2)c2ccccc21`, for which the survival is 47%.

Regarding `Cc1csc2nc(COC(=O)c3ccc(F)cc3)cc(=O)n12`, the survival is 72%.

Take `Cn1nnnc1SCCCNCc1ccc(-c2ccc(Br)cc2)o1`: the survival was 32% (active).

In the case of `Cn1nc(-c2ccccc2)c(-c2ccccc2)c(C(=O)Nc2ccc(S(N)(=O)=O)cc2)c1=O`, the survival is 49% (active).

`CCc1ccc(CNC(=O)CN2C(=O)C3CCCCN3c3ccc(C(=O)N4CCCC4)cc32)cc1` (centres undefined): the survival is 75%.

On to `Cc1cc2nc(-c3ccc(OCc4ccccc4C)cc3)cc(C(F)(F)F)n2n1`, for which the survival is 13% (active).

On to `Cc1nn(C(C)(C)C)c(OC(=O)C(C)(C)C)c1Sc1ccccc1`, for which the survival was -10% (active).

As to `CCN1c2ccccc2-c2nc(SCC(=O)NCc3ccc(C)cc3)ncc2S1(=O)=O`, the survival is 105%.

For the molecule `Cc1ccc(NC(=O)CSc2nc(-c3ccc(F)cc3)cc(C(F)(F)F)c2C#N)cc1`, the survival was 63%.

Regarding `Nc1nc(CSc2ccccn2)nc(Nc2ccccc2)n1`, the survival is 97%.

`Cc1ccccc1OC(=O)c1cc(-c2ccc3c(c2)OCCO3)on1`: the survival was -1% (active).

Take `COc1ccc(-c2nc(C(=O)Nc3ccc(C(C)=O)cc3)nn2-c2cccc(Cl)c2)cc1`: the survival was 46% (active).

For `Cc1cc(=O)n(CC(=O)NC(C)c2ccccc2)c2c1c(C)nn2C` (centres undefined), the survival is 66%.

Take `COc1ccc(-c2csc3ncnc(Nc4cccc(F)c4)c23)cc1`: the survival was 0% (active).

With `Cc1ccc(Cn2c(CN3CCC(C(=O)NCC(C)c4ccccc4)CC3)cc3ccccc32)cc1` (centres undefined), the survival is 113%.

As for `CCCCNC(=O)c1ccc2c(=O)n(Cc3ccc(OC)cc3)c(=O)[nH]c2c1`, the survival is 68%.

`CCNC(=O)CC1C(=O)N(c2ccc(F)cc2)C(=O)N1CCOC` (centres undefined): the survival was 84%.

Take `CCC(=O)N1CCc2cc(CNC(=O)Nc3cc(C)ccc3C)ccc21`: the survival is 84%.

For `CCOC(=O)C1CCN(C(c2cccc(F)c2)c2c(O)cc(C)n(CCOC)c2=O)CC1` (centres undefined), the survival is 135%.

Consider `O=[N+]([O-])c1cc(-c2nc(-c3ccccc3)no2)ccc1NC1CCCCC1`, for which the survival is 75%.

`O=C(CSc1ccccc1)N1CCc2c([nH]c3ccccc23)C1c1ccc(F)cc1` (centres undefined): the survival was 76%.

With `Cc1ccc(N(CC(=O)NC2CCCC2)C(=O)c2ccc(N3CCCC3)nc2)cc1`, the survival was 89%.

As to `Cc1ccc(CN2C(=O)SC(Nc3ccc(Cl)cc3)C2=O)cc1` (centres undefined), the survival is 30% (active).

Consider `Cc1ccc(CN(C(=O)COc2ccccc2[N+](=O)[O-])c2ccccn2)cc1`, for which the survival is 46%.

On to `COC(=O)c1ccccc1NC(=O)CSc1nc2sc3c(c2c(=O)[nH]1)CCCC3`, for which the survival is 61%.

In the case of `COc1cc(SC)ccc1C(=O)NCc1ccccc1`, the survival is 95%.

Turning to `COc1ccccc1-n1nc(-c2ccccc2)c2cnc3cc(C(F)(F)F)ccc3c21`, the survival was 81%.

On to `COc1ccccc1OCC(=O)NCC1(N(C)C)CCCCC1`, for which the survival is 91%.

For the molecule `CCC(C(=O)Nc1cccc(Cl)c1C)n1nc(-c2ccc(C)cc2)ccc1=O` (centres undefined), the survival is 41% (active).

As for `O=S(=O)(Nc1cccc(-c2ccc(N3CCOCC3)nn2)c1)c1ccccc1C(F)(F)F`, the survival is 89%.

With `CCc1ccc(Cn2c(CNS(=O)(=O)c3ccc4c(c3)CCCC4)nc3cccnc32)cc1`, the survival is 102%.

In the case of `CCOc1ccccc1N1CCN(C(=O)C2CCN(Cc3ccc(OC)cc3)CC2)CC1`, the survival was 98%.

For the molecule `CCc1nn2c(-c3ccccc3OC)ccnc2c1-c1ccc(F)cc1`, the survival is 2% (active).

Consider `CCOc1ccc(-n2c(SCC(=O)NC3CCCC3)nnc2-c2ccoc2C)cc1`, for which the survival was 92%.

`COc1ccc(OCC(=O)Nc2ccc3c(c2)OCO3)cc1`: the survival is 76%.

In the case of `COc1cc(Cl)c(C)cc1Nc1nc2ccccc2nc1NS(=O)(=O)c1ccccc1`, the survival is 116%.

In the case of `Cc1[nH]c2ccccc2c1C1(O)C(=O)N(Cc2ccccc2Cl)c2ccccc21` (centres undefined), the survival is 51%.

For `CCc1ccc(S(=O)(=O)Nc2ccc3c(c2)n(C)c(=O)c(=O)n3C)cc1`, the survival is 79%.

Take `COc1ccc(-c2cc(C(F)(F)F)n3nc(C)c(-c4ccccc4)c3n2)cc1OC`: the survival was 69% (active).

Take `Cc1ccc(CN2CCSc3ccc(C(=O)N4CCN(c5cccc(C)c5C)CC4)cc32)cc1`: the survival is 27% (active).

As for `COc1ccc(NC(=O)c2cc(S(=O)(=O)N3CCCCC3)cn2C)cc1Cl`, the survival is 78%.

Regarding `Cc1ccccc1OCCSc1nc(C)c(Cc2ccccc2)c(=O)[nH]1`, the survival is 97%.

`CCOc1ccc(NC(=O)CCS(=O)(=O)c2ccc3nc(C)sc3c2)cc1`: the survival is 55%.

As for `Cn1ccc2cc(S(=O)(=O)N3CCN(C(=O)Nc4ccc(F)cc4F)CC3)ccc21`, the survival was 70%.

As for `O=C(Nc1ccc(Br)cc1F)C1CCN(c2nc3ccccc3[nH]2)CC1`, the survival is 102%.

`O=S(=O)(NCCc1nnc2ccc(SCc3c(F)cccc3Cl)nn12)c1ccccc1`: the survival is 58%.

Regarding `CCOc1ccc(-n2c(=O)c3c4c(sc3n(CC(=O)NC(C)CC)c2=O)CCC4)cc1` (centres undefined), the survival is 142%.

Regarding `CCN(CC)c1ccc(C(=O)NCc2ccc3c(c2)CCN3C(=O)c2ccc(F)cc2)cc1`, the survival is 84%.

On to `Nc1ccc(-c2ccc(N)cc2C(F)(F)F)c(C(F)(F)F)c1`, for which the survival was 91%.

Turning to `CCc1ccc(NC(=O)C2CCN(c3nn4c(=O)cc(C)nc4s3)CC2)cc1`, the survival was 101%.

Turning to `CCOc1ccc(NC(=O)c2ccc(NC(=O)N3CCSc4ncccc43)cc2)cc1`, the survival was 76%.

`O=C(CCc1ccccc1)NCc1ccc2c(c1)CCN2C(=O)c1ccc(Cl)cc1`: the survival was 77%.

For `Cc1ccc(S(=O)(=O)NC2(C(F)(F)F)C(=O)Nc3c2c(=O)[nH]c(=O)n3-c2ccccc2)cc1` (centres undefined), the survival is 89%.

For the molecule `COc1ccc(-c2oc3ncn4nc(COc5ccccc5C)nc4c3c2-c2ccc(OC)cc2)cc1`, the survival is 79%.

Regarding `COc1cc(C2c3c(-c4c(C)cc(C)cc4O)n[nH]c3C(=O)N2Cc2ccco2)cc(OC)c1OC` (centres undefined), the survival is 67%.

Consider `CC(C)(C)C1CCc2nc(NC(=O)COc3ccccc3[N+](=O)[O-])sc2C1` (centres undefined), for which the survival is 106%.

Turning to `COc1ccccc1Nc1c2c(nc3ccc(NC(=O)c4ccccc4F)cc13)CCCC2`, the survival is 82%.

Consider `COc1cc(OC)c(NC(=O)c2ccc(-n3cnc4cccnc43)cc2)cc1Cl`, for which the survival is 52% (active).

As to `COC(=O)c1scc(-c2ccc(C)cc2)c1S(=O)(=O)Nc1cc(C)ccc1OC`, the survival is 75%.

As for `N#Cc1nc(-c2ccc(COc3ccccc3)o2)oc1NCc1cccnc1`, the survival is 44% (active).

Turning to `CCOc1ccc(NC(=O)Cn2cc(C(=O)c3ccco3)c3ccccc32)cc1`, the survival is 63%.

In the case of `O=c1c2sc3ccccc3c2n(Cc2ccc(F)cc2)c(=O)n1Cc1ccccc1`, the survival was 137%.

Consider `CC(C)c1nn2c(=O)cc(COC(=O)c3ccc(NC(=O)COc4ccccc4)cc3)nc2s1`, for which the survival was 98%.

For `Cc1ccnc(NS(=O)(=O)c2ccc(NC(=O)c3cc(=O)c4ccc(C)c(C)c4o3)cc2)n1`, the survival is 78%.

As to `O=C(c1cc2c(=O)[nH]c3ccccc3c2s1)N1CCN(c2ccc(F)cc2)CC1`, the survival was 51%.

For the molecule `COc1ccc(Nc2oc(-c3ccc(COc4ccccc4)o3)nc2C#N)cc1`, the survival was 100%.

For `CSc1ccc(C2c3[nH]c4ccccc4c3CCN2C(=O)CCC2CCCC2)cc1` (centres undefined), the survival was 74%.

With `Cc1ccc2nc(NC(=O)c3cc(=O)c4cc(C)c(C)cc4o3)sc2c1`, the survival is 54%.

For `Cc1ccc(CSc2nc3ccncc3n2Cc2nc(-c3ccccc3C)oc2C)cc1`, the survival was -4% (active).

For the molecule `Cc1nn(C(=O)c2ccc(Cl)cc2)c(C)c1S(=O)(=O)N1CCOCC1`, the survival was 91%.

Turning to `O=C(/C=C/c1cn(CC(O)CN2CCCCCC2)c2ccccc12)c1ccccc1` (centres undefined), the survival is 49%.

Turning to `Cc1ccc2[nH]c(=O)c(CN(CC3COCCO3)C(=O)Nc3ccccc3F)cc2c1` (centres undefined), the survival was 96%.

On to `CCC(CC)C(=O)Nc1ccccc1C(=O)OCc1cc(=O)n2nc(C3CCCCC3)sc2n1`, for which the survival was 92%.

Turning to `C=CCC(NCc1ccco1)c1ccccc1` (centres undefined), the survival was 69%.

In the case of `N#Cc1ccccc1NC(=O)CSc1nnc(N)s1`, the survival was 76%.

Take `COc1ccc(NC(=O)c2cc(S(=O)(=O)N3CCOCC3)ccc2OC)cc1`: the survival is 89%.

For the molecule `CCOC(=O)Cc1ccc(NC(=O)N2CCC(CN3CCCCCC3)CC2)cc1`, the survival was 80%.

Regarding `COc1ccc(OC)c(CNc2nc3ccc(C)cc3n3nnnc23)c1`, the survival was 88%.
